Test results as given in PubChem BioAssay AID1159580 (chemical genetic matrix, 2015).
“And” between values parts separate entries of the source, which are not always exact repeats. Equal values may be shown once. Among all 5,500 compounds or so, about 2,000 (36%) were called active. Another 18% or so got no clear call; they are omitted. Rule as the data show it: active = normalized growth mostly below about 0.91 (no sharp cut-off); inconclusive = no clear call, values can overlap the other calls; inactive = mostly above about 0.92. The list shows a part of the results.

Assay: chemical genetic growth profiling, strain panel (AID 1159580);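 also: tested at 20 µM; growth read once vehicle control cultures reached saturation at 30 °C; 1 = growth at the plate median or of vehicle wells; lower values mean less growth of the strain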
Settings: S. cerevisiae deletion strains, growth OD

Measured: normalized growth

C=Cc1c2[nH]c(c1C)C=c1[nH]c(c(C)c1C=C)=CC1N=C(C=c3[nH]c(c(C)c3CCC(=O)O)=C2)C(CCC(=O)O)=C1C (configuration not stated)
inactive: locus YAL013W, strain DEP1, stronger effect = lower value 0.975 | locus YAL021C, strain ccr4, stronger effect = lower value 0.954 | locus YAL026C, strain drs2, stronger effect = lower value 1.02 | locus YAL030W, strain snc1, stronger effect = lower value 1.03 | locus YBL061C, strain skt5, stronger effect = lower value 1.02 | locus YBR009C, strain hhf1, stronger effect = lower value 1.02 | locus YBR021W, strain FUR4, stronger effect = lower value 1.01 | locus YBR023C, strain chs3, stronger effect = lower value 1.01 | locus YBR171W, strain sec66, stronger effect = lower value 1.08 | locus YBR229C, strain ROT2, stronger effect = lower value 0.961 | locus YBR231C, strain swc5, stronger effect = lower value 1.02 | locus YBR279W, strain paf1, stronger effect = lower value 1.01 | locus YCL011C, strain gbp2, stronger effect = lower value 1.05 | locus YCL016C, strain dcc1, stronger effect = lower value 1 | locus YCL029C, strain bik1, stronger effect = lower value 0.979 | locus YCL061C, strain MRC1, stronger effect = lower value 1.03 | locus YCL069W, strain vba3, stronger effect = lower value 1.02 | locus YCR088W, strain abp1, stronger effect = lower value 1.04 | locus YDL005C, strain med2, stronger effect = lower value 1.01 | locus YDL035C, strain GPR1, stronger effect = lower value 0.975 | locus YDL040C, strain nat1, stronger effect = lower value 0.993 | locus YDL074C, strain BRE1, stronger effect = lower value 0.988 | locus YDL101C, strain DUN1, stronger effect = lower value 0.981 | locus YDL134C, strain PPH21, stronger effect = lower value 0.988 | locus YDL185W, strain tfp1, stronger effect = lower value 0.983 | locus YDL192W, strain arf1, stronger effect = lower value 0.976 | locus YDR001C, strain nth1, stronger effect = lower value 1.03 | locus YDR069C, strain doa4, stronger effect = lower value 1.06 | locus YDR101C, strain arx1, stronger effect = lower value 0.987 | locus YDR137W, strain rgp1, stronger effect = lower value 1 | locus YDR150W, strain NUM1, stronger effect = lower value 0.973 | locus YDR159W, strain sac3, stronger effect = lower value 1.03 | locus YDR162C, strain NBP2, stronger effect = lower value 0.96 | locus YDR195W, strain ref2 1.03 | locus YDR297W, strain sur2, stronger effect = lower value 1.01 | locus YDR318W, strain mcm21, stronger effect = lower value 0.989 | locus YDR334W, strain swr1, stronger effect = lower value 1.04 | locus YDR335W, strain msn5, stronger effect = lower value 1.01 | locus YDR388W, stronger effect = lower value 0.999 | locus YDR392W, strain spt3, stronger effect = lower value 0.909 | locus YDR502C, strain sam2, stronger effect = lower value 0.952 | locus YEL003W, strain gim4, stronger effect = lower value 1.05 | locus YEL037C, strain rad23, stronger effect = lower value 1.02 | locus YEL061C, strain CIN8 (second series), stronger effect = lower value 1.02 | locus YEL061C, strain CIN8, stronger effect = lower value 0.986 | locus YER015W, strain faa2, stronger effect = lower value 1.04 | locus YER016W, strain bim1, stronger effect = lower value 1.02 | locus YER110C, stronger effect = lower value 0.972 | locus YER111C, strain swi4, stronger effect = lower value 1.03 | locus YER155C, strain BEM2 (second series), stronger effect = lower value 1.07 | locus YER155C, strain BEM2, stronger effect = lower value 1 | locus YER167W, strain BCK2, stronger effect = lower value 0.982 | locus YFR010W, strain ubp6, stronger effect = lower value 1.04 | locus YGL078C, strain dbp3, stronger effect = lower value 1.02 | locus YGL086W, strain mad1, stronger effect = lower value 0.938 | locus YGL167C, strain pmr1, stronger effect = lower value 1.02 | locus YGL173C, strain kem1, stronger effect = lower value 1.02 | locus YGL227W, strain vid30, stronger effect = lower value 1.05 | locus YGL240W, strain doc1, stronger effect = lower value 0.977 | locus YGL248W, strain PDE1, stronger effect = lower value 0.995 | locus YGL253W, strain hxk2, stronger effect = lower value 0.988 | locus YGR078C, strain PAC10, stronger effect = lower value 0.994 | locus YGR135W, strain pre9, stronger effect = lower value 0.961 | locus YGR229C, strain SMI1, stronger effect = lower value 0.923 | locus YGR252W, strain gcn5, stronger effect = lower value 1.05 | locus YHR013C, strain ard1, stronger effect = lower value 0.975 | locus YHR027C, strain rpn1, stronger effect = lower value 1.06 | locus YHR030C, strain SLT2, stronger effect = lower value 1 and 1.03 | locus YHR079C, strain IRE1 (second series), stronger effect = lower value 0.99 | locus YHR079C, strain IRE1, stronger effect = lower value 1.07 | locus YHR094C, strain hxt1, stronger effect = lower value 0.996 | locus YHR129C, strain ARP1, stronger effect = lower value 0.995 | locus YHR142W, strain chs7, stronger effect = lower value 0.975 | locus YHR200W, strain rpn10, stronger effect = lower value 0.97 | locus YIL066C, strain RNR3, stronger effect = lower value 0.982 | locus YIL073C, strain SPO22, stronger effect = lower value 1.01 | locus YIL125W, strain kgd1, stronger effect = lower value 1.02 | locus YIR030C, strain dcg1, stronger effect = lower value 0.986 | locus YJL092W, strain hpr5, stronger effect = lower value 1.02 | locus YJL095W, strain BCK1 (second series), stronger effect = lower value 1.02 | locus YJL095W, strain BCK1, stronger effect = lower value 1.02 and 1.01 | locus YJL115W, strain asf1, stronger effect = lower value 1.02 | locus YJL129C, strain trk1, stronger effect = lower value 1.04 | locus YJL134W, strain LCB3, stronger effect = lower value 0.988 | locus YJL154C, strain vps35, stronger effect = lower value 1.02 | locus YJL164C, strain tpk1, stronger effect = lower value 0.968 | locus YJL166W, strain qcr8, stronger effect = lower value 0.945 | locus YJL168C, strain set2, stronger effect = lower value 0.996 | locus YJL187C, strain SWE1 (second series), stronger effect = lower value 1 | locus YJL187C, strain SWE1, stronger effect = lower value 1 | locus YJR043C, strain POL32, stronger effect = lower value 0.962 | locus YJR066W, strain TOR1, stronger effect = lower value 0.995
